# Laboratory results: publication PMC7862700, “An all-to-all approach to the identification of sequence-specific readers for epigenetic DNA modifications on cytosine”
# What was measured:
# Assay in all cases: DAPPL (digital affinity profiling via proximity ligation, sequencing); 10 mM Tris-HCl pH 7.5, 50 mM NaCl, 1 mM DTT, 4% glycerol, room temperature, 30 min; GST-TFs on glutathione beads, 16-mer random dsDNA library, 0.1% formaldehyde crosslink after washing; high values mean tight binding
# Settings in all cases: protein: recombinant; tags: N-terminal GST; dsDNA, one strand shown
# FLI1 = target: T1, FLI1 (Homo sapiens, UniProt Q01543 1-452)
# T1 sequence: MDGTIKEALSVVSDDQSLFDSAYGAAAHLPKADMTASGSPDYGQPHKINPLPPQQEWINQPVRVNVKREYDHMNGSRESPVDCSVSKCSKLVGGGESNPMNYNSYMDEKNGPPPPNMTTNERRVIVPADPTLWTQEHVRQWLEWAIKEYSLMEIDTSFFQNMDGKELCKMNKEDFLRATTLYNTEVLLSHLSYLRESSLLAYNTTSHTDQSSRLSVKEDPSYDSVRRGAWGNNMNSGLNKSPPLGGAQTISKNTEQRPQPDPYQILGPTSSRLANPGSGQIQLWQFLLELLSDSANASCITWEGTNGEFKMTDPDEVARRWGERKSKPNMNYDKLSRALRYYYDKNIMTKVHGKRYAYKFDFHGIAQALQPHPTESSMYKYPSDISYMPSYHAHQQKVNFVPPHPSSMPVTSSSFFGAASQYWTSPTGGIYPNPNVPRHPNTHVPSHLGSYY
# Method in brief: (§1)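 Binding signal is defined as a hexamer's read frequency for one factor over its frequency for the tag-only sample. To obtain reads, GST-fused human transcription factors were expressed in yeast, captured on glutathione beads, barcoded with DNA and pooled with that sample. Pools met 200 nmole of a 16-mer random double-stranded DNA library in Tris/NaCl/DTT/glycerol buffer for 30 min at room temperature before washing, 0.1% formaldehyde crosslinking, proximity ligation (BsaI/T4 ligase, 1 h, 37 °C), PCR and Illumina NextSeq500 sequencing.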
# ELK1 = target: T2, ELK1 (Homo sapiens, UniProt P19419 1-428)
# T2 sequence: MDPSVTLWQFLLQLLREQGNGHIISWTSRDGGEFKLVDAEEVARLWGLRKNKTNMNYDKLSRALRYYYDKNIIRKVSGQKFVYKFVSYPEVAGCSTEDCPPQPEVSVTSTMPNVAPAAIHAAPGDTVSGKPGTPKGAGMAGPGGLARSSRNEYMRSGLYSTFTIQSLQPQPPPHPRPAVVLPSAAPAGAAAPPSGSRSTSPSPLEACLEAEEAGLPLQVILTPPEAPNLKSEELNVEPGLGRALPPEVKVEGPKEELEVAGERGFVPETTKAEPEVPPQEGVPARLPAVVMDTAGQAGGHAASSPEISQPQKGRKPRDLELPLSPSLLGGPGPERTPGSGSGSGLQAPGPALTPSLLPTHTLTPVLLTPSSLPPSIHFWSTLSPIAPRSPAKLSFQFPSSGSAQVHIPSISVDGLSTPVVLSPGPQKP
# Method in brief: as §1
# GABPA = target: T3, GABPA (Homo sapiens, UniProt Q06546 1-454)
# T3 sequence: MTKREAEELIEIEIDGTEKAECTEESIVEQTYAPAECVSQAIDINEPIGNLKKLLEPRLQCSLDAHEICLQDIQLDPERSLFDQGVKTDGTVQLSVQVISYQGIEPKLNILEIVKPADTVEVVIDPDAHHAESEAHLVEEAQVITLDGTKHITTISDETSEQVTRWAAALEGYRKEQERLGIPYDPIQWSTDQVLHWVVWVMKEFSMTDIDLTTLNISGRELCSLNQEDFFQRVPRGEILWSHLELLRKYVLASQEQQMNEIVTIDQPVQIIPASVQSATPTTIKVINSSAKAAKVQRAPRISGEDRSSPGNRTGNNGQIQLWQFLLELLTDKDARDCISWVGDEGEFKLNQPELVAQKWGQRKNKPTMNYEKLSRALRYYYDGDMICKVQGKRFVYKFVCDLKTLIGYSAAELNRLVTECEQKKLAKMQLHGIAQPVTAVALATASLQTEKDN
# Method in brief: as §1
# ERG = target: T4, ERG (Homo sapiens, UniProt P11308 1-479)
# T4 sequence: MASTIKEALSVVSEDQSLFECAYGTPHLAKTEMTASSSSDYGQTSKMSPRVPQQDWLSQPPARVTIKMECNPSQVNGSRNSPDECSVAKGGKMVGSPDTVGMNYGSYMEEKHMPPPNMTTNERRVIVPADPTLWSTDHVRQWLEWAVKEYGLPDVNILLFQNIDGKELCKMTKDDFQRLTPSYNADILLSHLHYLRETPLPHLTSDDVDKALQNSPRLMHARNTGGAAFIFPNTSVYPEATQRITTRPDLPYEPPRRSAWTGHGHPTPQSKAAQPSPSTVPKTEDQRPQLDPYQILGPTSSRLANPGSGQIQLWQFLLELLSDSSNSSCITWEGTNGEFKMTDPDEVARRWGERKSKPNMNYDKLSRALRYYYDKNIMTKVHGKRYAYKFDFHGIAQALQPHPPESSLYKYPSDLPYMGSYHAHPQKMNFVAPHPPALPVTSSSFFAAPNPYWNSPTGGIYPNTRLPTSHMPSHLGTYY
# Method in brief: as §1
# ELF1 = ELF1 (Homo sapiens, UniProt P32519 1-619)
# Method in brief: as §1
# EHF = target: T5, EHF (Homo sapiens, UniProt Q9NZC4 1-300)
# T5 sequence: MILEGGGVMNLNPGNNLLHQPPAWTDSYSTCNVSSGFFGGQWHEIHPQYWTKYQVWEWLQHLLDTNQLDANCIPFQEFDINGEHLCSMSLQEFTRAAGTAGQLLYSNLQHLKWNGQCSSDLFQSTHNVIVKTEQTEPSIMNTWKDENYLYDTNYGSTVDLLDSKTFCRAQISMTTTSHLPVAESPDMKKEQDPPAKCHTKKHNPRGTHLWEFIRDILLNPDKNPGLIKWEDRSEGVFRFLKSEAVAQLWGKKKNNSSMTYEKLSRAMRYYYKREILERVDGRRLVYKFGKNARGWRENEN
# Method in brief: as §1
# SPI1 = SPI1 (Homo sapiens, UniProt P17947 1-270)
# Method in brief: as §1
# SPIB = SPIB (Homo sapiens, UniProt Q01892 1-262)
# Method in brief: as §1
# ELK3 = target: T6, ELK3 (Homo sapiens, UniProt P41970 1-407)
# T6 sequence: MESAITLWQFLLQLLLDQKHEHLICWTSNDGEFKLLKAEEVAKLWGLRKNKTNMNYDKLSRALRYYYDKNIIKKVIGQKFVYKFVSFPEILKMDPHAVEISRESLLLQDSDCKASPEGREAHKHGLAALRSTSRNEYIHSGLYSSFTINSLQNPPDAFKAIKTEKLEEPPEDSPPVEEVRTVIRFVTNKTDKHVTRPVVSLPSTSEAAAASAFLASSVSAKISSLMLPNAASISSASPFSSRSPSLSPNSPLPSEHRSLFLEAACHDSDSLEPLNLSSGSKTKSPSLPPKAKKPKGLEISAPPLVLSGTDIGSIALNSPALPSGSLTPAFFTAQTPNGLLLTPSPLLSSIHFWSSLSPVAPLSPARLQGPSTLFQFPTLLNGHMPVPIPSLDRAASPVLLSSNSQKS
# Method in brief: as §1
# FEV = target: T7, FEV (Homo sapiens, UniProt Q99581 1-238)
# T7 sequence: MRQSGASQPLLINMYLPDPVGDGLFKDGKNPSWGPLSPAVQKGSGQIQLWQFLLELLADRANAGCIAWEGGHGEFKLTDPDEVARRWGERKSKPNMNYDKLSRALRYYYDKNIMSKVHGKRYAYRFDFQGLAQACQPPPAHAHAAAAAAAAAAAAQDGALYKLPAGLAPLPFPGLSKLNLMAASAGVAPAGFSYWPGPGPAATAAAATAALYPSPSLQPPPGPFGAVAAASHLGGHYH
# Method in brief: as §1
# Sequence of ELF1 (P32519 whole entry): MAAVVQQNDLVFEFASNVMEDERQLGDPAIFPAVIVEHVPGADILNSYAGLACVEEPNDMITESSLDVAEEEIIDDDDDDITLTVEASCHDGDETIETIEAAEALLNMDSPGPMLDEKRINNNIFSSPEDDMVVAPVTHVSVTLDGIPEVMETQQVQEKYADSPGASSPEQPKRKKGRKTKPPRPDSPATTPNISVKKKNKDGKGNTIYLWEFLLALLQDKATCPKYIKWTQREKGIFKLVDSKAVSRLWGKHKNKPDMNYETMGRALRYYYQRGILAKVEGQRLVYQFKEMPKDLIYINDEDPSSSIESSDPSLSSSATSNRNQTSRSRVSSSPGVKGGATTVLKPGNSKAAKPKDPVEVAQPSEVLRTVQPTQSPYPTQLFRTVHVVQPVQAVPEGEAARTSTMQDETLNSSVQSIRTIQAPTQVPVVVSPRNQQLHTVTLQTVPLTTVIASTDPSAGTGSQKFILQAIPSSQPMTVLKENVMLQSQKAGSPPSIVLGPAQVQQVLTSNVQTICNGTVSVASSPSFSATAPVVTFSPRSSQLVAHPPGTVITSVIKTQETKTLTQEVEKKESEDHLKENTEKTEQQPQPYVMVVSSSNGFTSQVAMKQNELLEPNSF
# Sequence of SPIB (Q01892 whole entry): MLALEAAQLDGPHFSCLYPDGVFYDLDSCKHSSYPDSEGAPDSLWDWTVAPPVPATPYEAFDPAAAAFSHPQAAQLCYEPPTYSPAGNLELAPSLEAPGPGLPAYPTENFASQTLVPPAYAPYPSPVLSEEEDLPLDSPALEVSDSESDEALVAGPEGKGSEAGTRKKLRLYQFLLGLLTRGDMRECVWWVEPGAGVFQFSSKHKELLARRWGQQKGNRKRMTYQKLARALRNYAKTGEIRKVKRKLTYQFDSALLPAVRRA
sequence,measurement,setting,value
CGATGT,binding signal,FLI1,"1.1 fold enrichment (6-mer frequency, TF over GST control)"
same,binding signal,ELK1,"1.07 fold enrichment (6-mer frequency, TF over GST control)"
same,binding signal,GABPA,"1.08 fold enrichment (6-mer frequency, TF over GST control)"
same,binding signal,ERG,"1.08 fold enrichment (6-mer frequency, TF over GST control)"
same,binding signal,ELF1,"1.03 fold enrichment (6-mer frequency, TF over GST control)"
same,binding signal,EHF,"1.11 fold enrichment (6-mer frequency, TF over GST control)"
same,binding signal,SPI1,"1.15 fold enrichment (6-mer frequency, TF over GST control)"
same,binding signal,SPIB,"1.08 fold enrichment (6-mer frequency, TF over GST control)"
same,binding signal,ELK3,"1.04 fold enrichment (6-mer frequency, TF over GST control)"
same,binding signal,FEV,"1.06 fold enrichment (6-mer frequency, TF over GST control)"
